A number with no mark means an inactive call.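 How the source made its calls: active means inhibition of at least 60% at 114 µM in the USP2 gel assay; inconclusive means inhibition from 30% up to under 60% at 114 µM; inactive means inhibition under 30% at 114 µM.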
Each compound was assayed against Ubiquitin carboxyl-terminal hydrolase 2 (Homo sapiens) (UniProt O75604) (assay: Inhibitors of USP1/UAF1: SAR in USP2 diubiquitin SDS-PAGE gel assay). Conditions: USP2 K63 diubiquitin cleavage, SDS-PAGE gel densitometry; series mostly up to 114 µM; inhibition: at the top concentration.
Sequence of Ubiquitin carboxyl-terminal hydrolase 2 (Homo sapiens) (O75604 whole entry, looked up): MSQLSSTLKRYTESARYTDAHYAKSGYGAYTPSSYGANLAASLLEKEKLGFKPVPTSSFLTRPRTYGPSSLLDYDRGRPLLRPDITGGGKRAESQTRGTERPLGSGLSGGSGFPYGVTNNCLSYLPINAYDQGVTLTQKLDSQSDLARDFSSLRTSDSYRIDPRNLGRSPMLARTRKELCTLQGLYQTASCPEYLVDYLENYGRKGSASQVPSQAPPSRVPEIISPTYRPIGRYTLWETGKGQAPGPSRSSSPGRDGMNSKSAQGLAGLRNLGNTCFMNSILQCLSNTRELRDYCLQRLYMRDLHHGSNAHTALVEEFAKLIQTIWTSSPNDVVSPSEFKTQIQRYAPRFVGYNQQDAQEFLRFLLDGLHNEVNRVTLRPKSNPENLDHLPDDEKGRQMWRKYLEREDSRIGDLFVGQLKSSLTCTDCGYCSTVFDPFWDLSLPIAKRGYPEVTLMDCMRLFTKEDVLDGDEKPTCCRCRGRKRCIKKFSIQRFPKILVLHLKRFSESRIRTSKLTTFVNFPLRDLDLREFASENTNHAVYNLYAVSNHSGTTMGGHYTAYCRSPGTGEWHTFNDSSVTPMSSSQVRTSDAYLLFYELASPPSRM
Text: Deubiquitinating enzymes (DUBs) are a class of enzymes that can cleave isopeptide bond formed between the C-terminal carboxylate of ubiquitin and a lysine side-chain amino group on the target protein. Among them, ubiquitin specific proteases (USPs) constitute the largest DUB family. Human USPs are emerging as promising targets for pharmacological intervention because of their connection to a number of human diseases, including prostate, colon and breast cancer (1, 2), pediatric acute lymphoblastic leukemia (3), and familial cylindromatosis (4). The advantage of inhibiting USPs lies in the potential specificity of therapeutic intervention that can lead to better efficacy and reduce nonspecific side effects. In a collaboration between the University of Delaware and the NIH Chemical Genomics Center, a high-throughput screen assay was developed to screen for USP1/UAF1 inhibitors (5). […]
The inhibition assay contains 20 nM USP2, 2 microM K63 linked diubiquitin, and inhibitors at varied concentrations (0.08 microM - 114 microM). […] The intensity of the individual diubiquitin and monoubiquitin band was quantified using Quantity One 4.3.1 (Biorad, Hercules, CA). The percentage of the conversion was determined and used to calculate the reaction rate. […]

SMILES | inhibition
Cc1cnc(-c2ccccc2C(C)C)nc1NCc1ccc(-n2ccnn2)cc1 | 8%
